Test results taken from the supplement of paper PMC8975748.
Structures can show the parent of a compound that is named as a salt.

Test system: Saccharomyces cerevisiae BY4741 SeMeCo community
Assay: z-score of subpopulation abundance vs DMSO median, subpopulation auxotrophic for HU; higher = larger share of this subpopulation than in DMSO controls
Conditions: 10 µM; 24 h; SM minimal medium; subpopulation (auxotrophy): HU
Protocol: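 Fluorescent four-plasmid SeMeCo (self-establishing metabolically cooperating S. cerevisiae BY4741 community; plasmids pH-mRuby2, pL-mWasabi, pU-eCFP, pM-TagRFP657) was grown 24 h in minimal SM medium with each Selleck FDA-approved drug at 10 µM in 384-well plates. Cells were fixed and imaged by high-content confocal microscopy. For each auxotrophic subpopulation (and the prototroph), a z-score gives the deviation from the DMSO vehicle-control population median.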

| Compound | z-score of subpopulation abundance |
| --- | --- |
| O=c1[nH]c2ccccc2n1CCCN1CCC(n2c(=O)[nH]c3cc(Cl)ccc32)CC1 [Domperidone] | 0.86 |
| CC(=O)O[C@H]1C[C@@H]2CC[C@@H]3[C@H](CC[C@@]4(C)[C@H]3C[C@H]([N+]3(C)CCCCC3)[C@@H]4OC(C)=O)[C@@]2(C)C[C@@H]1[N+]1(C)CCCCC1 [Pancuronium dibromide] | -0.53 |
| CC(C)N(CCC(C(N)=O)(c1ccccc1)c1ccccn1)C(C)C (centres undefined) [Disopyramide] | -0.45 |
| CN(C)[C@@H]1C(=O)C(C(N)=O)=C(O)[C@@]2(O)C(=O)C3=C(O)c4c(O)cccc4[C@@](C)(O)[C@H]3[C@H](O)[C@@H]12 [Oxytetracycline Dihydrate] | -0.06 |
| O=C(O[C@H]1C[C@H]2CC[C@@H](C1)[N+]21CCCC1)C(O)(c1ccccc1)c1ccccc1 [Trospium chloride] | 0.09 |
| CN[C@@H]1[C@@H](O)[C@@H](O[C@@H]2[C@@H](O)[C@H](O[C@H]3O[C@H](CN)CC[C@H]3N)[C@@H](N)C[C@H]2N)OC[C@]1(C)O.CN[C@@H]1[C@@H](O)[C@@H](O[C@@H]2[C@@H](O)[C@H](O[C@H]3O[C@H]([C@@H](C)N)CC[C@H]3N)[C@@H](N)C[C@H]2N)OC[C@]1(C)O.CN[C@@H]1[C@@H](O)[C@@H](O[C@@H]2[C@@H](O)[C@H](O[C@H]3O[C@H]([C@@H](C)NC)CC[C@H]3N)[C@@H](N)C[C@H]2N)OC[C@]1(C)O [Gentamicin Sulfate] | -0.53 |
| CN1[C@@H]2CC[C@H]1C[C@@H](OC(=O)[C@H](CO)c1ccccc1)C2 [Hyoscyamine] | -0.35 |
| C[N+]12CCC(CC1)C(OC(=O)C(O)(c1ccccc1)c1ccccc1)C2 (centres undefined) [Clidinium Bromide] | -0.29 |
| O=C(O[C@H]1C[N+]2(CCCOc3ccccc3)CCC1CC2)C(O)(c1cccs1)c1cccs1 [Aclidinium Bromide] | 0.63 |
| Nc1nc(N)nc(NC2CC2)n1 [Cyromazine] | 0.05 |
| C[N+](C)(C)CCCCCCCCCC[N+](C)(C)C [Decamethonium Bromide] | -0.06 |
| CN(C)[C@@H]1C(=O)C(C(N)=O)=C(O)[C@@]2(O)C(=O)C3=C(O)c4c(O)cccc4[C@@](C)(O)[C@H]3[C@H](O)[C@@H]12 [Oxytetracycline (Terramycin)] | 0.99 |
| CN1[C@@H]2C[C@@H](OC(=O)[C@H](CO)c3ccccc3)C[C@H]1[C@@H]1O[C@@H]12 [Scopolamine HBr trihydrate] | -0.46 |
| CCN(C)C(=O)Oc1cccc([C@H](C)N(C)C)c1 [Rivastigmine] | 0.2 |
| Cc1cc(C(C#N)c2ccc(Cl)cc2)c(Cl)cc1NC(=O)c1cc(I)cc(I)c1O (centres undefined) [Closantel] | 0.25 |
| CC(C)(O)C(Cl)(Cl)Cl [Chlorobutanol] | 0.05 |
| CN(C)C(=O)Oc1cccc([N+](C)(C)C)c1 [Neostigmine Bromide] | -0.26 |

| Compound | z-score of subpopulation abundance |
| --- | --- |
| CC(=O)OCC1=C(C(=O)O)N2C(=O)C(N)C2SC1 (centres undefined) [7-Aminocephalosporanic acid] | 0.37 |
| Cn1cc(C2=C(c3cn(C4CCN(Cc5ccccn5)CC4)c4ccccc34)C(=O)NC2=O)c2ccccc21 | -0.2 |
| CN1C(=O)COc2c(C(=O)NC3CN4CCC3CC4)cc(Cl)cc21 (centres undefined) [Azasetron HCl] | -0.34 |
| COc1ccc(C=O)cc1 [p-Anisaldehyde] | -0.72 |
| CN1[C@@H]2C[C@@H](OC(=O)[C@H](CO)c3ccccc3)C[C@H]1[C@@H]1O[C@@H]12 [Scopolamine HBr] | -1.37 |
| COc1ccc2c(c1)[C@]13CCCC[C@@H]1[C@H](C2)N(C)CC3 [Dextromethorphan hydrobromide hydrate] | -0.61 |
| C#C[C@]1(O)C=C[C@H]2[C@@H]3CCC4=CC(=O)CC[C@@H]4[C@H]3CC[C@@]21CC [Gestodene] | -0.67 |
| CN(C)C(=O)Oc1ccc[n+](C)c1 [Pyridostigmine Bromide] | 0.63 |
| O=[N+]([O-])C(Br)(CO)CO [Bronopol] | 0.4 |
| COc1ccc(C(CN(C)C)C2(O)CCCCC2)cc1 (centres undefined) [Venlafaxine HCl] | -0.07 |
| CC[N+](C)(CC)CCOC(=O)C(O)(c1ccccc1)c1ccccc1 [Methylbenactyzine Bromide] | -0.63 |
| COc1ccc(C(CN(C)C)C2(O)CCCCC2)cc1 (centres undefined) [Venlafaxine] | 0.4 |
| C[C@@H]1O[C@@H](O[C@H]2C[C@@H](O)[C@]3(CO)[C@H]4[C@H](O)C[C@]5(C)[C@@H](C6=CC(=O)OC6)CC[C@]5(O)[C@@H]4CC[C@]3(O)C2)[C@H](O)[C@H](O)[C@H]1O [Ouabain] | -0.71 |
| C=CN1CCCC1=O.II [Povidone iodine] | 1.56 |
| CN(C)[C@@H]1C(=O)C(C(N)=O)=C(O)[C@@]2(O)C(=O)C3=C(O)c4c(O)ccc(Cl)c4[C@@](C)(O)[C@H]3C[C@@H]12 [Chlortetracycline HCl] | -0.42 |
| N[C@@H]1C[C@H]1c1ccccc1 [Tranylcypromine (2-PCPA) HCl] | 0.44 |
| CN1c2ccccc2C(NCCCCCCC(=O)O)c2ccc(Cl)cc2S1(=O)=O (centres undefined) [Tianeptine sodium] | -1.1 |
